Hits are enriched below; roughly 3.1% of the tested compounds scored in any of these assays.
PriA SSB inh = blocks PriA binding to SSB C-terminal tail. AlphaScreen SSBct-PriA binding, biotinylated peptide. inhibition, % at 33 µM. hit rate 0.6% among 430,000; in the data active = inhibition mostly above about 37%, no sharp cut-off; inactive = mostly below about 20%;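 also: plate controls were negative control peptide for no effect and reference peptide for full effect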
Anthrax LF inh2 = inhibitors of Bacillus anthracis lethal factor protease | P15917 | multiplex microsphere protease cleavage assay, LF | inhibition, % at 10 µM | hit rate 0.12% among 360,000 | AID 588501; also: plate controls were buffer without enzyme for full effect and enzyme alone for no effect
BoNT-A LC inh2 = inhibitors of Botulinum neurotoxin A light chain protease; inhibition, % at 10 µM; hit rate 0.17% among 360,000; multiplex microsphere protease substrate cleavage, flow cytometry; also: plate controls were buffer without enzyme for full effect and enzyme alone for no effect
Autofluor counter = compound fluorescence in toxin protease inhibitor counterscreen | compound autofluorescence counterscreen, microsphere flow cytometry; hits give high values | fluorescence intensity (test concentration not listed) | hit rate 3.1% among 360,000; in the data active = fluorescence intensity above about 16000; inconclusive = no clear call, values can overlap the other calls
BoNT-F LC inh = blocks Botulinum neurotoxin F light chain protease; Multiplex microsphere protease cleavage assay, flow cytometry; inhibition, % at 10 µM; hit rate 0.22% among 360,000; in the data active = inhibition above about 35%, passing the limit was not always enough; inconclusive = no clear call, values can overlap the other calls; also: plate controls were buffer without enzyme for full effect and enzyme alone for no effect
* = called active by the depositor; ? = inconclusive; . = not tested or not shown. Rule as the data show it, unless noted: active = inhibition above about 30%; inconclusive = no clear call, values can overlap the other calls; inactive = below that.

SMILES	PriA SSB inh	Anthrax LF inh2	BoNT-A LC inh2	Autofluor counter	BoNT-F LC inh
CC(C)OC(=O)CSc1nnc(Cc2ccccc2)n1Cc1ccco1	6	-9	2	19241*	-1
Cc1ccc(-c2nnc(SCC(=O)Nc3ccc(S(=O)(=O)N4CCCCCC4)cc3)o2)cc1	2	1	1	9547	11
Nn1c(SCC(=O)Nc2ccc3c(c2)OCO3)nnc1-c1ccc(Cl)cc1	-6	-8	1	9163	6
Cc1nnc(SCC(=O)Nc2nc(C(C)(C)C)cs2)s1	0	1	?	21050*	-3
C=CCOC(=O)C1=C(C)N=C2SCCC(=O)N2C1c1ccc(OC(=O)c2ccco2)cc1 (configuration not stated)	-7	-1	-1	23769*	-7
Cc1ccc(S(=O)(=O)N2CCCCC2C(=O)NCc2ccco2)cc1 (configuration not stated)	-16	-5	1	4340	-4
CCOC(=O)CSc1nc2cc(OCC)ccc2cc1C#N	-12	-1	-2	?	5
COc1ccc(NC(=O)CSc2nnc(-c3ccncc3)n2CC2CCCO2)c(OC)c1 (configuration not stated)	2	-4	0	2924	-16
CCN(CC)CCn1c(NCc2ccco2)nc2ccccc21	10	-1	-4	21505*	-8
CN(C)c1ccc(C(=O)Nc2nc3ccc(Br)cc3s2)cc1	2	.	.	.	.
C=CCn1c(CNC(=O)c2ccco2)nnc1SCC(=O)c1ccccc1	-10	2	0	4760	0
COc1ccc(CCNc2oc(COc3ccc(Br)cc3)nc2C#N)cc1OC	19	-4	0	6102	-10
COc1nnc(-c2ccc(N3CCCCC3)c(NC(C)=O)c2)c2ccccc12	-20	2	?	19145*	2
O=C(Nc1ccc2c(c1)OCO2)Nc1ccccn1	8	-2	0	2152	-5
O=C(NCc1ccccc1)NC(=O)c1ccncc1	-7	-3	-2	20362*	-1
Cc1ccc(N2C(=O)C3N=NN(Cc4nc(-c5cccc(C(F)(F)F)c5)no4)C3C2=O)cc1Cl (configuration not stated)	-20	.	.	.	.
CNC(=S)NNC(=O)CCn1nc(C)c(Br)c1C	-10	0	1	10858	10
O=S(=O)(Cc1ccccc1)Nn1cnnc1	3	0	0	22495*	-1
Cc1ccccc1NC(=O)CN1C(=O)NC2(CCCCC2)C1=O	-10	-1	0	2680	-14
CC(NC(=O)c1ccc(CS(=O)(=O)c2ccc(Cl)cc2)o1)c1ccc2c(c1)OCCO2 (configuration not stated)	-10	-1	-1	20032*	-2
COC(=O)CSc1nc(C)cc(C)n1	-5	-3	-1	4901	-4
CC[C@H]1C2C[C@H]3[C@@H]4N(C)c5ccccc5C45C[C@H](C2C5O)N3[C@@H]1O (some centres not stated)	9	.	.	.	.
COCCNC(=O)CSc1nc2ccccc2c(=O)n1CCCC(=O)NCc1ccccc1	1	-4	?	22634*	1
Cc1ccc(NP(=O)(Nc2ccc(C)cc2)Oc2ccccc2)cc1	1	-2	0	3960	-3
CSC1CC2CCC(C1)N2C(=O)c1ccsc1 (configuration not stated)	94*	.	.	.	.
SMILES	PriA SSB inh	Anthrax LF inh2	BoNT-A LC inh2	Autofluor counter	BoNT-F LC inh
Cc1ccccc1COc1ccc(C=NNC(=O)c2nnn(-c3nonc3N)c2CN2CCC(C)CC2)cc1	-4	.	.	.	.
CCOC(=O)N1CCN(Cc2nc(-c3ccccc3)no2)CC1	-10	-3	-2	3206	-15
CCOc1ccc(-c2nc(C#N)c(N3CCCCC3)o2)cc1	94*	.	.	.	.
Cc1cc(N)ccc1N1CCCC1	17	-74	-3	1599	-116
CC(C)C(=O)NC(C)C(c1cccs1)N1CCN(C)CC1 (configuration not stated)	-4	-3	-3	23161*	-3
COC(=O)c1c(NC(=O)C2CC=CCC2C(=O)O)sc(C)c1C (configuration not stated)	4	3	?	22701*	1
CCOc1cc(-c2ccc(OC)cc2)nc2ccc(NC(=O)C3CCCC3)cc12	6	.	.	.	.
Cc1ccc([N+](=O)[O-])cc1-c1[nH]c(-c2ccc(O)c(O)c2)nc1-c1ccccc1	49	-9	0	16205*	-6
O=C(CSc1ccc2nnc(-c3ccccc3)n2n1)NCc1ccco1	2	-6	?	20999*	-1
CCOC(=O)C1CCN(C(c2cc3ccc(C)cc3[nH]c2=O)c2nnnn2C2CCCCC2)CC1 (configuration not stated)	11	1	-3	28733*	1
CCOC(=O)C1=c2sc(=Cc3ccncc3)c(=O)n2C(N)=C(C(=O)OC)C1c1ccncc1 (configuration not stated)	5	.	.	.	.
Cc1ccc(-n2nnnc2SCC(=O)NCCC2=CCCCC2)c(C)c1	-13	0	0	20542*	0
O=C(Nc1ccc2c(c1)OCO2)Nc1cnccn1	-25	0	-4	21245*	-5
COc1ccc(C2C(C#N)=C(N)Oc3n[nH]c(-c4ccccn4)c32)c(OC)c1OC (configuration not stated)	70*	-10	0	3199	-5
O=C(Nc1ccccc1C(F)(F)F)c1cccn(Cc2ccc(Br)cc2)c1=O	-1	.	.	.	.
Clc1cccc(OCCN2CCOCC2)c1	0	-2	0	16577*	-3
CC(=O)N1C(=O)NC(c2ccccc2)=C([N+](=O)[O-])C1c1ccccc1 (configuration not stated)	3	33*	0	3574	-17
Cc1cccc(OC(C)C(=O)Nc2ccc(S(=O)(=O)Nc3ncccn3)cc2)c1C (configuration not stated)	-6	.	.	.	.
Cc1ccc(C(C)C)c(OCC(O)CNCC2CCCO2)c1 (configuration not stated)	-9	.	.	.	.
CC(C)(C)c1ccc(-c2nnc3sc(-c4cnccn4)nn23)cc1	51*	.	.	.	.
COc1ccc(CNC(=O)CCc2c[nH]c3ccccc23)cc1	-4	2	-2	4079	13
Nc1nc(-c2ccc(Br)s2)cs1	22	.	.	.	.
Cc1cccc(OCC(=O)N[C@@H](C)Cc2ccco2)c1	-1	.	.	.	.
N#Cc1nc(Cc2cccc3ccccc23)oc1NCCN1CCCCC1	12	-2	1	10642	4
O=c1[nH]c(=O)n(Cc2ccc(F)cc2)c(O)c1C=NCCCn1ccnc1	-1	-6	-1	20628*	0
SMILES	PriA SSB inh	Anthrax LF inh2	BoNT-A LC inh2	Autofluor counter	BoNT-F LC inh
CCOC(=O)c1ccc(NC(=O)Cn2nnc(-c3ccc(F)cc3)n2)cc1	-10	0	-2	23033*	-2
CCCC(C(=O)NCc1ccccc1)N(C(=O)Cn1nnc(-c2cccs2)n1)c1ccc2c(c1)OCCO2 (configuration not stated)	-6	0	-1	4125	-35
CC1(C)CC(CCC(=O)Nc2ccc(S(N)(=O)=O)cc2)C(=O)O1 (configuration not stated)	-5	-2	?	22673*	-3
C/C(=C\c1ccccc1)C(=O)n1nnc2ccccc21	-8	-7	-6	17498*	-9
CC(C)c1nnc(C2CCN(C(=O)CSC3CCCC3)CC2)o1	7	.	.	.	.
CCN1/C(=C\C=C(C(C)=O)C(C)=O)Sc2ccccc21	10	0	0	3116	1
Cc1cc(C2C(C#N)=C(N)SC(N)=C2C#N)c(C)s1	6	13	18	4324	40*
CCCCC(=O)Nc1ccc(N2CCCC2)cc1	-3	-28	0	1448	-131
O=C(NC(=S)NNC(=O)c1cnccn1)c1ccc(F)cc1	42*	-2	0	4831	2
COc1ccccc1-n1c(C)nnc1SCC(N)=O	-6	3	1	22827*	1
CCOC(=O)CC1=NN(c2ccccc2)C(=O)C1	-16	0	0	2572	-4
NC(=O)c1cc([N+](=O)[O-])ccc1NCc1cccnc1	-16	-2	0	4466	1
CCOC(=O)c1c(C)n(O)c2ccc(Cl)cc2c1=O	-11	-1	2	16178*	0
O=C(NCC(=O)N1CCOC(c2ccccc2)C1)C(=O)NCc1cccs1 (configuration not stated)	-1	.	.	.	.
CN(CC(=O)Nc1ccccc1C(=O)N1CCCC1)S(=O)(=O)c1ccc(Br)cc1	-6	0	-2	24180*	-3

Screening results deposited in PubChem BioAssay by several laboratories.
